From ChEMBL document CHEMBL2218924, “A broad activity screen in support of a chemogenomic map for kinase signalling research and drug discovery” (Biochem J, 2013)

Experiments:
[1] = molecular target: BDNF/NT-3 growth factors receptor (Homo sapiens) (UniProt Q16620); conditions: at 10 µM
[2] = molecular target: T1, Tyrosine-protein kinase TXK (Homo sapiens) (UniProt P42681); conditions: at 1 µM
T1 sequence (whole entry): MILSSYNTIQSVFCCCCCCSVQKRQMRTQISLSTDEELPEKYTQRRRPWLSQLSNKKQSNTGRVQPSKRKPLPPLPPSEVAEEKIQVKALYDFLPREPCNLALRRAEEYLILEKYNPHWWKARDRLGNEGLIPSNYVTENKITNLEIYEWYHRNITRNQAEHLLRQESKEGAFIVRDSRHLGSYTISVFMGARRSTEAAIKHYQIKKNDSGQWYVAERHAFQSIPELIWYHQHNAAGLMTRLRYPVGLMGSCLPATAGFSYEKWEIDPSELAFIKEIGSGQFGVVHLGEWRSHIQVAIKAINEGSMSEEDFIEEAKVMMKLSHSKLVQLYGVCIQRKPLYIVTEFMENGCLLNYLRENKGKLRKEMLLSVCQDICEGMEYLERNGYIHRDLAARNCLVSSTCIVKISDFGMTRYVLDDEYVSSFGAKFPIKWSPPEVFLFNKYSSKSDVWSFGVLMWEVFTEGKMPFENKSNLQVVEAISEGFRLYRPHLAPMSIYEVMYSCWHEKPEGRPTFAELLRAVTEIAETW

[3] = molecular target: T1, Tyrosine-protein kinase TXK (Homo sapiens); conditions: at 10 µM
[4] = molecular target: T2, Serine/threonine-protein kinase ULK2 (Homo sapiens) (UniProt Q8IYT8); conditions: at 1 µM
T2 sequence (whole entry): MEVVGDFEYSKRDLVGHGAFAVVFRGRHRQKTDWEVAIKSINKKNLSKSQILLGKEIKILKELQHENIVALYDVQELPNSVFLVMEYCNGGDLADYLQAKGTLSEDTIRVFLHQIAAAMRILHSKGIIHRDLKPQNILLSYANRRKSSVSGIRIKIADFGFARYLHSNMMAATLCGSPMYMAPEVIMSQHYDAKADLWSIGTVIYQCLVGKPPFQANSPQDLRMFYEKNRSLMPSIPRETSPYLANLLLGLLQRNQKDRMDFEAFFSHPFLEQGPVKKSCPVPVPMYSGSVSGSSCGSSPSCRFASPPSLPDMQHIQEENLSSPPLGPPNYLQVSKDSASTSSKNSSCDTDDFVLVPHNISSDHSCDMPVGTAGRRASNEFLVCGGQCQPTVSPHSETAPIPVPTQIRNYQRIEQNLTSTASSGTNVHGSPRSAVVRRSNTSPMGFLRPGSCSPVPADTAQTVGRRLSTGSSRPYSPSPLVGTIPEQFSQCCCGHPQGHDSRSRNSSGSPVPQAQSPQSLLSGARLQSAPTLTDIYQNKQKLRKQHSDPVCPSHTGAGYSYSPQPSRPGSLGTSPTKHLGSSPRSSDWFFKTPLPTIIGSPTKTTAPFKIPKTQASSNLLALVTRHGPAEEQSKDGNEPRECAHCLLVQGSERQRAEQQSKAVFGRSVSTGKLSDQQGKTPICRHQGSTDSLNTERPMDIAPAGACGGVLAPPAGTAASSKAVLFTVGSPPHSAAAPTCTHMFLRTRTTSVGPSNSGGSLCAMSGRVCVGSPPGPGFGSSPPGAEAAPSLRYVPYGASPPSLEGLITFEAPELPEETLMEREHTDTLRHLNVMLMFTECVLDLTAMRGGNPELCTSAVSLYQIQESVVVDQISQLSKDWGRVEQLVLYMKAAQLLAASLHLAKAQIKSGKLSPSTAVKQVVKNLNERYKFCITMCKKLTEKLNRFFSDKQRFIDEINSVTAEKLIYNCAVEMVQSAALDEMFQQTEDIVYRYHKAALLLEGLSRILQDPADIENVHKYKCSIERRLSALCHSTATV

[5] = molecular target: T2, Serine/threonine-protein kinase ULK2 (Homo sapiens); conditions: at 10 µM
[6] = molecular target: T3, Serine/threonine-protein kinase ULK3 (Homo sapiens) (UniProt Q6PHR2); conditions: at 1 µM
T3 sequence (whole entry): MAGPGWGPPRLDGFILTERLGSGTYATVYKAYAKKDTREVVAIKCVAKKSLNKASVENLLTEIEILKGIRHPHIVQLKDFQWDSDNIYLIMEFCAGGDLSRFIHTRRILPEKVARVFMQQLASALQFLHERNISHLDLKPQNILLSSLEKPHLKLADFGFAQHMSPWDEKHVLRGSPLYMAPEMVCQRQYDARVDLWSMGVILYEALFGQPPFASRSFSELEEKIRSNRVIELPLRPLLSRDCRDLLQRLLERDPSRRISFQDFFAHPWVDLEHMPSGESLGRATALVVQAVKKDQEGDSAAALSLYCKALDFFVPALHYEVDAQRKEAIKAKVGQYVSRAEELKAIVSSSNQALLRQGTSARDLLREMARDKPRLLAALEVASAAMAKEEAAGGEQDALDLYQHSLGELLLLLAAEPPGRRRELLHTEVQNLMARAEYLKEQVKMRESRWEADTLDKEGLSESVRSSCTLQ

[7] = molecular target: T3, Serine/threonine-protein kinase ULK3 (Homo sapiens); conditions: at 10 µM
[8] = molecular target: Serine/threonine-protein kinase VRK2 (Homo sapiens) (UniProt Q86Y07); conditions: at 1 µM
[9] = molecular target: Serine/threonine-protein kinase VRK2 (Homo sapiens) (UniProt Q86Y07); conditions: at 10 µM
[10] = molecular target: Serine/threonine-protein kinase WNK2 (Homo sapiens) (UniProt Q9Y3S1); conditions: at 1 µM
[11] = molecular target: Serine/threonine-protein kinase WNK2 (Homo sapiens) (UniProt Q9Y3S1); conditions: at 10 µM
[12] = molecular target: Serine/threonine-protein kinase WNK3 (Homo sapiens) (UniProt Q9BYP7); conditions: at 1 µM
[13] = molecular target: Serine/threonine-protein kinase WNK3 (Homo sapiens) (UniProt Q9BYP7); conditions: at 10 µM
[14] = molecular target: Tyrosine-protein kinase Yes (Homo sapiens) (UniProt P07947); conditions: at 1 µM
[15] = molecular target: Tyrosine-protein kinase Yes (Homo sapiens) (UniProt P07947); conditions: at 10 µM
[16] = molecular target: T4, Tyrosine-protein kinase ZAP-70 (Homo sapiens) (UniProt P43403); conditions: at 1 µM
T4 sequence (whole entry): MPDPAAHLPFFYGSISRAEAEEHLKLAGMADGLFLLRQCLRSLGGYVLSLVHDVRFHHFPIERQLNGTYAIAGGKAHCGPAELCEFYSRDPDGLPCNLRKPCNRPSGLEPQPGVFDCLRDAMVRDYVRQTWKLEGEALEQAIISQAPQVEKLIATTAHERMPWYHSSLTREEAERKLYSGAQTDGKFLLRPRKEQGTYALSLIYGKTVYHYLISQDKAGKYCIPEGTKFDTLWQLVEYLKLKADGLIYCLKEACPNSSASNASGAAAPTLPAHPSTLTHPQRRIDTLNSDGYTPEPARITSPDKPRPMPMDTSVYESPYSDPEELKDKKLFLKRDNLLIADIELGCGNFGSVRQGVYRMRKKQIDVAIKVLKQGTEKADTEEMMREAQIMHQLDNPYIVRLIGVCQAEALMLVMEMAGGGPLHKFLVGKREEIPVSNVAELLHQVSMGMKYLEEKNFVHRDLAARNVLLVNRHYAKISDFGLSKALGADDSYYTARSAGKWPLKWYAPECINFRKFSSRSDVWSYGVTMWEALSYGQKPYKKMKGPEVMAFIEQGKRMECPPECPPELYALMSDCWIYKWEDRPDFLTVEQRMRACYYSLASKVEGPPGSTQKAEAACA

[17] = molecular target: Death-associated protein kinase 3 (Homo sapiens) (UniProt O43293); conditions: at 1 µM
[18] = molecular target: Death-associated protein kinase 3 (Homo sapiens) (UniProt O43293); conditions: at 10 µM
[19] = molecular target: RAF proto-oncogene serine/threonine-protein kinase (Homo sapiens) (UniProt P04049); conditions: at 1 µM
[20] = molecular target: RAF proto-oncogene serine/threonine-protein kinase (Homo sapiens) (UniProt P04049); conditions: at 10 µM

Sequence of Tyrosine-protein kinase Yes (Homo sapiens) (P07947 2-543 limits assumed): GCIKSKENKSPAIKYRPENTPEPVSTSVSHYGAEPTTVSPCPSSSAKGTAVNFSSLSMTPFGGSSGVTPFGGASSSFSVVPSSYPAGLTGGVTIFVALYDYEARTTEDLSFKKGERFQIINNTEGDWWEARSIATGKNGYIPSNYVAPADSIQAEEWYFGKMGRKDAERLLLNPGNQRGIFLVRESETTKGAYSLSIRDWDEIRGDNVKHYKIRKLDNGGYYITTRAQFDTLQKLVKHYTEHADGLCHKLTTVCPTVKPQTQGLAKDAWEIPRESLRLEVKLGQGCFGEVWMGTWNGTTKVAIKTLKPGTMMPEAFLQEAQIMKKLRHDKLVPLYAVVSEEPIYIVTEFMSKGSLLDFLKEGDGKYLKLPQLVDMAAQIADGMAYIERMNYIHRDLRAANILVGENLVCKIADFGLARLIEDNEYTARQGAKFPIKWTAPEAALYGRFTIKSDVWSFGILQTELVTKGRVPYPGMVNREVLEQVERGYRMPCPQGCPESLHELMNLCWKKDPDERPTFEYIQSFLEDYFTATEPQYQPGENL
Sequence of BDNF/NT-3 growth factors receptor (Homo sapiens) (Q16620 32-822 limits assumed): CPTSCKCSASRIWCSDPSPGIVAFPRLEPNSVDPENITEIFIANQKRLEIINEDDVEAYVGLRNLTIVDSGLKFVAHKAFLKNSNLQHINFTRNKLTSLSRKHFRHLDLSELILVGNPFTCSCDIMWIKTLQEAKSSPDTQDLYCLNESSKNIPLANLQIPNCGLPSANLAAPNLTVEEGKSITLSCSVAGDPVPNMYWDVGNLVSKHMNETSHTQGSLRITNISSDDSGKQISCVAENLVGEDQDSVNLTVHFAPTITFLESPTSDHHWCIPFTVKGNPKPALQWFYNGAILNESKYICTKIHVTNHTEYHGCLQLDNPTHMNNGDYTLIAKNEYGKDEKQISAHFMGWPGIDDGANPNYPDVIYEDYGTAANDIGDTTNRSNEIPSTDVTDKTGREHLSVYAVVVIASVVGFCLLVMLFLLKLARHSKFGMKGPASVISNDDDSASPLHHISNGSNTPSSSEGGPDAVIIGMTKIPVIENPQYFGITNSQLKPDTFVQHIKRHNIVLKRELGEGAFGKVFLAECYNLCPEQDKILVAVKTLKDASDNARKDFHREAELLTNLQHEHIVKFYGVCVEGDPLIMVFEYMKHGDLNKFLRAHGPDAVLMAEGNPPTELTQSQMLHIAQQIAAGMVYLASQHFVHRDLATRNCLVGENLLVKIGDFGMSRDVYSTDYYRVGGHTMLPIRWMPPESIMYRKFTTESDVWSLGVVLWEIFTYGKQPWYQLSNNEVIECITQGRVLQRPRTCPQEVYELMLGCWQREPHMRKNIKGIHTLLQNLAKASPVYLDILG
Sequence of Serine/threonine-protein kinase WNK2 (Homo sapiens) (Q9Y3S1 whole entry): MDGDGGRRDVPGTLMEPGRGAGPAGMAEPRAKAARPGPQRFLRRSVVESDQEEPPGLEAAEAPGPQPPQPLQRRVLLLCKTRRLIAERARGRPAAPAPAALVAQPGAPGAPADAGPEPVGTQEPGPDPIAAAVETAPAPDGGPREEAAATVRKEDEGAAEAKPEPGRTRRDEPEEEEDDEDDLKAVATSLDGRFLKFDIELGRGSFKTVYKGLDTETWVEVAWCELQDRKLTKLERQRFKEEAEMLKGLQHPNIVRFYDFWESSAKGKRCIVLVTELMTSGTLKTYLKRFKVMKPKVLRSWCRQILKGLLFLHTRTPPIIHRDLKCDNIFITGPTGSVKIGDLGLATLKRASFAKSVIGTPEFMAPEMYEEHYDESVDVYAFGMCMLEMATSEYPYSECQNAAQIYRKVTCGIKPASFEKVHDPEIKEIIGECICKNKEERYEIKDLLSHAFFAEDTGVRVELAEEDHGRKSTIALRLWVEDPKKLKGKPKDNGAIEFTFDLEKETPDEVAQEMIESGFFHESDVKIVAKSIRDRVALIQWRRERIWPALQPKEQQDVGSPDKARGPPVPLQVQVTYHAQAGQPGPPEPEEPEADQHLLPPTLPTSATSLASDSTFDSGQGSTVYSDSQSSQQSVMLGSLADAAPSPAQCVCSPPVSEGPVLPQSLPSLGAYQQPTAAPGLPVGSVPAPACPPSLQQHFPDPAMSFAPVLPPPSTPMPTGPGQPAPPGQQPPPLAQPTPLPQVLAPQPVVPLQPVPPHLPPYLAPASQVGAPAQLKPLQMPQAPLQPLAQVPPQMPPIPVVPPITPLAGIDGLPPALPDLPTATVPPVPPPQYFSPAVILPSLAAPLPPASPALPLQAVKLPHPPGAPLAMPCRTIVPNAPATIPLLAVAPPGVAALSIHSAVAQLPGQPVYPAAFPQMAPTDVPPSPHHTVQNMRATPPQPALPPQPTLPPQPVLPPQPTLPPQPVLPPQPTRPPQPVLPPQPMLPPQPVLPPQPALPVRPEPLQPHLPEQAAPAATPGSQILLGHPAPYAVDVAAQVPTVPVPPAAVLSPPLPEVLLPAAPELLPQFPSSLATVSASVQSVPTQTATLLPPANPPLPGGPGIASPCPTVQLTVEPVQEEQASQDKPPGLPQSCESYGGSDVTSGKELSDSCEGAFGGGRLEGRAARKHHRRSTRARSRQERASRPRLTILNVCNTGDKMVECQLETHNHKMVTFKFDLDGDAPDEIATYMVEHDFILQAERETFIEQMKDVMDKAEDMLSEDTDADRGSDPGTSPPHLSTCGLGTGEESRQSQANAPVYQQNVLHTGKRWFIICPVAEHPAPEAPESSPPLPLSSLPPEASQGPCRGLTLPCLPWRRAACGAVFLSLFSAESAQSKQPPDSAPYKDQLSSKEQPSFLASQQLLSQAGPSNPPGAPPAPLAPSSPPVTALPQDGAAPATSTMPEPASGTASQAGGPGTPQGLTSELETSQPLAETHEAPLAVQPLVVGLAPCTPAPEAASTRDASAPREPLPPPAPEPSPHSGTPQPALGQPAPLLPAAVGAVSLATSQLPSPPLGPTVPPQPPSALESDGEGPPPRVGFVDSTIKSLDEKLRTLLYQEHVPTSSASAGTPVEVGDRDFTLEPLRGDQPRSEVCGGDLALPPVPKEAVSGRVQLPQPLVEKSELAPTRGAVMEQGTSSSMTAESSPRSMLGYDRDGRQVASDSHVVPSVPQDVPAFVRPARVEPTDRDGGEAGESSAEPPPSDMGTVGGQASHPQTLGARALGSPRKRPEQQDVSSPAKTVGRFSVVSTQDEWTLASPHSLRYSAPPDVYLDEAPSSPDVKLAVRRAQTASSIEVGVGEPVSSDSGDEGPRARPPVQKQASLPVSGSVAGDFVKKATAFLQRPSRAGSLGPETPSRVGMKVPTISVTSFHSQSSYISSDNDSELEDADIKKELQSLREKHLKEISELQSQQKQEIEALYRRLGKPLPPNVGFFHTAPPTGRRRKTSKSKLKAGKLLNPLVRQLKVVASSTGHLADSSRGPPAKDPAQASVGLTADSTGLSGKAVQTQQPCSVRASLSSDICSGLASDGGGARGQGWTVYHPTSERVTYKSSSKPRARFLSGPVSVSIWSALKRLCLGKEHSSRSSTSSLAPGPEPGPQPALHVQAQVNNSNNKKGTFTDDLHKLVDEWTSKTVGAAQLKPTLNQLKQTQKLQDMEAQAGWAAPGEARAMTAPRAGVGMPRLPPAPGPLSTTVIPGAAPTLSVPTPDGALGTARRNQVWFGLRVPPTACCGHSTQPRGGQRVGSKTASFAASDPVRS
Sequence of Death-associated protein kinase 3 (Homo sapiens) (O43293 whole entry, looked up): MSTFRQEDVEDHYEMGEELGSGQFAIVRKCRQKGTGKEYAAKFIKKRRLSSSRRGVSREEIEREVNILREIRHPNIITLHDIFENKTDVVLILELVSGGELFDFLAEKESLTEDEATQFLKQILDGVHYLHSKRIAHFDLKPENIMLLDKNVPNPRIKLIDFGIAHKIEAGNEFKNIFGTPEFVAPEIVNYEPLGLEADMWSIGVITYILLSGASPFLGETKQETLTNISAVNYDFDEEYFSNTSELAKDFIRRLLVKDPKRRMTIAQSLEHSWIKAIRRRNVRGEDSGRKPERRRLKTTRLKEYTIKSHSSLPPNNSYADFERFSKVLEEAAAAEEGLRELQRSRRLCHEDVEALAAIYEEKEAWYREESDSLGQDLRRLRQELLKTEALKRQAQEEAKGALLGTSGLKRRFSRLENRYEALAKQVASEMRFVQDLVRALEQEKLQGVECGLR
Sequence of RAF proto-oncogene serine/threonine-protein kinase (Homo sapiens) (P04049 whole entry): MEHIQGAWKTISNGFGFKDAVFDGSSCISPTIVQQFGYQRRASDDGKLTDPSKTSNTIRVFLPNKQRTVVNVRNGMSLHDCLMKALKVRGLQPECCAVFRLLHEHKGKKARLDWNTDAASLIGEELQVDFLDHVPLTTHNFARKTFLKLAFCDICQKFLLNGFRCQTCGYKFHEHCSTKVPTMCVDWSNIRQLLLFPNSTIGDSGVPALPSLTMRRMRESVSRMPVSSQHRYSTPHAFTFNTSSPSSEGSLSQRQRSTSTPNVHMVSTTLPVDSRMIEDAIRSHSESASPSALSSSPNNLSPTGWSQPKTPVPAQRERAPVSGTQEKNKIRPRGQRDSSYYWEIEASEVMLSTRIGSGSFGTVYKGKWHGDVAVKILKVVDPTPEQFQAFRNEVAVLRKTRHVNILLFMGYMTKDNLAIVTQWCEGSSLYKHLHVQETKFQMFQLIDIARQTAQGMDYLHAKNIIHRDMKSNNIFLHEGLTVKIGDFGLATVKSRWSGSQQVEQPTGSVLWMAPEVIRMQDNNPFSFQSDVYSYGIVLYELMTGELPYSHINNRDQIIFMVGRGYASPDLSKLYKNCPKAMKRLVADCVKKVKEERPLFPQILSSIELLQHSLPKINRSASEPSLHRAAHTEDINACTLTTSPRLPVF

Which residual activity [1] does the source give for `O=C1NC(=O)c2c1c1c3ccccc3[nH]c1c1[nH]c3cc(Br)ccc3c21` here?
Its residual activity is 42%.

And the residual activity [2]?
Its residual activity is 89%.

What about the residual activity [3] of the same compound?
Its residual activity is 72%.

What about the residual activity [4] of the same compound?
The residual activity was 108%.

And the residual activity [5]?
Its residual activity is 95%.

What about the residual activity [6] of the same compound?
The residual activity was 88%.

And the residual activity [7]?
The residual activity was 86%.

And the residual activity [8]?
Its residual activity is 95% (inactive).

And the residual activity [9]?
The residual activity was 90%.

And the residual activity [10]?
Its residual activity is 96% (inactive).

And the residual activity [11]?
The residual activity was 85%.

And the residual activity [12]?
Its residual activity is 85% (inactive).

And the residual activity [13]?
The residual activity was 82%.

And the residual activity [14]?
The residual activity was 95%.

And the residual activity [15]?
Its residual activity is 88%.

What about the residual activity [16] of the same compound?
The residual activity was 95%.

What about the residual activity [17] of the same compound?
The residual activity was 102%.

And the residual activity [18]?
The residual activity was 91%.

What about the residual activity [19] of the same compound?
Its residual activity is 82%.

What about the residual activity [20] of the same compound?
Its residual activity is 82%.

How did the residual activity [1] turn out when `COc1cc2ncnc(Nc3ccc(Oc4ccccc4)cc3)c2cc1OC` was run?
Its residual activity is 147%.

What about the residual activity [2] of the same compound?
Its residual activity is 56%.

What about the residual activity [3] of the same compound?
The residual activity was 34%.

And the residual activity [4]?
Its residual activity is 109%.

And the residual activity [5]?
Its residual activity is 95%.

And the residual activity [6]?
The residual activity was 96%.

What about the residual activity [7] of the same compound?
Its residual activity is 79%.

And the residual activity [8]?
The residual activity was 99% (inactive).

And the residual activity [9]?
The residual activity was 73%.

What about the residual activity [10] of the same compound?
The residual activity was 92% (inactive).

And the residual activity [11]?
The residual activity was 41%.

And the residual activity [12]?
The residual activity was 88% (inactive).

And the residual activity [13]?
The residual activity was 49%.

What about the residual activity [14] of the same compound?
Its residual activity is 9%.

What about the residual activity [15] of the same compound?
Its residual activity is 4%.

And the residual activity [16]?
The residual activity was 114%.

And the residual activity [17]?
The residual activity was 103%.

And the residual activity [18]?
The residual activity was 117%.

Which residual activity [1] does the source give for `O=C(O)c1ccc2c3c1cccc3c(=O)n1c3ccccc3nc21` here?
The residual activity was 59%.

What about the residual activity [2] of the same compound?
Its residual activity is 77%.

And the residual activity [3]?
Its residual activity is 60%.

And the residual activity [4]?
The residual activity was 90%.

And the residual activity [5]?
Its residual activity is 48%.

What about the residual activity [6] of the same compound?
Its residual activity is 91%.

What about the residual activity [7] of the same compound?
Its residual activity is 70%.

And the residual activity [8]?
Its residual activity is 105% (inactive).

What about the residual activity [9] of the same compound?
The residual activity was 89%.

And the residual activity [10]?
Its residual activity is 113% (inactive).

What about the residual activity [11] of the same compound?
Its residual activity is 106%.

What about the residual activity [12] of the same compound?
The residual activity was 111% (inactive).

What about the residual activity [13] of the same compound?
The residual activity was 97%.

And the residual activity [14]?
The residual activity was 118%.

And the residual activity [15]?
The residual activity was 103%.

And the residual activity [16]?
Its residual activity is 113%.

And the residual activity [17]?
The residual activity was 60%.

And the residual activity [18]?
Its residual activity is 14%.

And the residual activity [19]?
The residual activity was 83%.

And the residual activity [20]?
Its residual activity is 89%.
